Inconclusive results are not listed. A call without a number means that no potency is given here. Active and inactive are the calls of the source. Calls come from the whole dose curve; as a rule, active = well fitted curve in the direction sought with a large enough effect; inconclusive = small, poorly fitted or top-dose-only effect, or another doubt; inactive = no such curve, though single readings can be large or run the other way.

Sequence of Calcium and integrin-binding protein 1 (Homo sapiens) (Q99828 whole entry, looked up): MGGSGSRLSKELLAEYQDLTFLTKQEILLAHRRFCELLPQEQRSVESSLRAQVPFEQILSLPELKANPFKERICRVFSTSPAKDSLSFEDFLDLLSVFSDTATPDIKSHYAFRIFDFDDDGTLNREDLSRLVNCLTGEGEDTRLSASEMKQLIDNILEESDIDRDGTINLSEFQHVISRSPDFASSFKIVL

The assay concerns the target Calcium and integrin-binding protein 1 (Homo sapiens) (UniProt Q99828). The assay is described as follows: Validation qHTS for Identification of Calcium Integrin Binding protein 1 (CIB1) Competitor (AID 1508618). The settings on record: CIB1-GST / FITC-alphaIIb peptide fluorescence polarization; series mostly up to 114 µM. An excerpt:
Assay Provider: Ulhas P. Naik, PhD
Sidney Kimmel Medical College
Thomas Jefferson University, Philadelphia, PA
Primary function of platelets is to maintain hemostasis. At the site of vascular injury, platelets adhere to adhesive proteins such as collagen and von Willebrand factor. Adherent platelets are activated and generate soluble platelet agonists such as thrombin, ADP and thromboxane A2. Following exposure of circulating platelets to these agonists, results in platelet shape change, granule secretion and activation of platelet integrin alphaIIb-beta3. Ligand binding to activated integrin alphaIIb-beta3 triggers outside-in signaling, leading to platelet aggregation, stabilization of platelet plug, and clot retraction. Upon atherosclerotic plaque rupture also causes platelet plug formation, which underlies a number of cardiovascular diseases such as myocardial infraction and stroke. A number of anti-platelet drugs such as aspirin, clopidogrel, prasugrel, vorapaxar, and eptifibatide are currently available to prevent the thrombotic complications. However, these anti-platelet agents have several limitations including inherent variability in individual responses, developing resistance, and serious bleeding side effects. For these reasons they are not suitable for long-term protection. Based on the experiences with current anti-platelet drugs, it appears that the most useful therapeutic approach is to intersect the secondary responses such as integrin outside-in signaling or recruitment of platelets by TxA2 and secreted ADP. Compounds, which can largely preserve the primary hemostatic function of platelets but inhibit secondary response will be most desired therapeutic agents for treatment of cardiovascular disease.
CIB1 is a calcium integrin binding protein, which specifically interact with the alphaIIb subunit of integrin alphaIIb-beta3. Binding of CIB1 to alphaIIb regulates the outside-in signaling in platelets, which is needed for thrombus stabilization and thrombus growth. […] Therefore, we propose that discovery of a small molecule that can prevent the association of CIB1 and alphaIIb-beta3 will be a potential anti-platelet agent that can block the thrombus formation without undue effect on hemostasis.
To develop fluorescence polarization (FP) assay using fluorescently labeled alphaIIb peptide and CIB1 protein. Using FP assay characterize the binding affinity, competitive inhibition, and acceptable Z factor (0.5 to1) in order to perform the HTS to identify small molecule compound that can prevent CIB1 binding to platelet integrin alphaIIbbeta3. This assay is screened against the NCATS LOPAC library to validate the amenability of the assay to qHTS.
[1] Naik MU, Nigam A, Manrai P, et al. CIB1 deficiency results in impaired thrombosis: the potential role of CIB1 in outside-in signaling through integrin alpha IIb beta 3. J Thromb Haemost. 2009;7(11):1906-1914. doi:10.1111/j.1538-7836.2009.03581.
SEQUENCE No. (1, 2, 3, etc.); […] (e.g., Cells, Incubation, Reagent, etc.); VALUE and DESCRIPTION.
1; Reagent; 3 uL; Protein or buffer (4/3x)
2; Compound; 46 nL; Control inhibitor / compound library
3; Time; 15 min; Room temperature incubation
4; Reagent; 1 uL; Fluorescent labeled peptide (4x)
5; Time; 1000 rpm; Centrifuge
6; Time; 15 min; Room temperature incubation
7; Detection; Ex 480/ Em 540; ViewLux Fluorescence Read
NOTES (numbers refer to sequence above)
1; Protein Mixture: C1B1-GST (final concentrations of 1 uM). Buffer composition: 5 mM HEPES pH 7.4, 125 mM NaCl, 5 mM CaCl2, 0.01% Tween20.
2; Control Inhibitor: unlabeled peptide (final concentration range 17.4 nM to 572 uM). Compound Library final concentration range 18.3 nM to 114 uM.
3; Room temperature incubation.
4; Fluorescent Labeled Peptide: FITC-aIIb (final concentration of 100 nM). Sequence of alphaIIb peptide: Acetyl-[…]-FITC (purity is 95.83%).
6; Room temperature incubation.
[…]
In general terms: Quantitative high-throughput screening tests each substance at several concentrations.
In the case of `COCc1nc2c([nH]1)c(=O)n(C)c(=O)n2CC(C)C`, the Potency result was “inactive”.

Take `O=C(O)[C@H]1NCCC[C@H]1C(=O)O`: the Potency result was “inactive”.

For the molecule `CCCCCCCCCCC(C)(C)C(=O)Nc1c(OC)cc(OC)cc1OC`, the Potency entry was “inactive”.

Regarding `Nc1nc2c(cnn2CCc2ccccc2)c2nc(-c3ccco3)nn12`, the Potency entry was “inactive”.

On to `COc1ccccc1N1CCN(CCCCN2C(=O)c3ccccc3C2=O)CC1`, for which the Potency entry is “inactive”.

Consider `O=C(O)C1=CCCNC1`, for which the Potency entry is “inactive”.

As for `CCN(CC)CCCCCCCCOC(=O)c1cc(OC)c(OC)c(OC)c1`, the Potency result was “inactive”.

For the molecule `CCCCS(=N)(=O)CC[C@H](N)C(=O)O` (stereo not given in full), the Potency result is “inactive”.

`OC[C@H]1O[C@@H](n2cnc3cncnc32)[C@H](O)[C@@H]1O`: the Potency result is “inactive”.

Consider `CCCN(CCc1ccccc1)C1CCc2c(O)cccc2C1` (stereo not given), for which the Potency result is “inactive”.

In the case of `O=C(O)c1cc(=O)cc(C(=O)O)[nH]1`, the Potency entry was “inactive”.

With `COc1cc(CC(=O)O)ccc1O`, the Potency result is “inactive”.

In the case of `Cc1ccc([N+](=O)[O-])cc1S(=O)(=O)N(C)C`, the Potency result is “inactive”.

On to `N[C@H](C(=O)O)[C@H]1C[C@@H]1C(=O)O`, for which the Potency entry was “inactive”.

Regarding `C=CC1(C)CC(=O)C2(O)C(C)(O1)C(OC(C)=O)C(O)C1C(C)(C)CCC(O)C12C` (stereo not given), the Potency entry was “inactive”.

Turning to `N=C(N)c1ccc(OCCCCCOc2ccc(C(=N)N)cc2)cc1` (tested in a mixture with another compound), the Potency result is “inactive”.

Take `CN1Cc2sccc2C(c2ccc(O)c(O)c2)C1` (stereo not given): the Potency result was “inactive”.

As to `N=S(=O)(O)Cc1noc2ccccc12`, the Potency entry was “inactive”.

As to `Clc1nccc2c1ccc1ccccc12`, the Potency entry is “inactive”.

Turning to `CCn1c(=O)[nH]c2cc(Cl)c(Cl)cc21`, the Potency result was “inactive”.

Take `OC[C@H]1NC[C@@H](O)[C@@H]1O`: the Potency result is “inactive”.

`CC(=O)C(C)=O`: the Potency entry was “inactive”.

On to `O=c1ccn([C@@H]2O[C@H](COP(=O)(O)OP(=O)(O)O)[C@@H](O)[C@H]2O)c(=O)[nH]1`, for which the Potency entry is “inactive”.

As for `CN(C)CCC(c1ccc(Br)cc1)c1ccccn1` (stereo not given), the Potency result was “inactive”.

Consider `NC(N)=N[C@@H](CCC(=O)O)C(=O)O`, for which the Potency entry is “inactive”.

With `CCCCCCN(CCCCCC)C(=O)Cc1c(-c2ccc(F)cc2)[nH]c2ccccc12`, the Potency entry was “inactive”.

Consider `Cc1cc2c(cc1Cl)N(C(=O)Nc1ccnc3ccccc13)CC2`, for which the Potency result is “inactive”.

As for `C[C@]12C=CC(=O)C=C1CC[C@@H]1C2=CC[C@]2(C)[C@@H](C(=O)CN3CCN(c4cc(N5CCCC5)nc(N5CCCC5)n4)CC3)CC[C@@H]12`, the Potency result was “inactive”.

On to `CC(N)(C(=O)O)c1ccc(C(=O)O)cc1` (stereo not given), for which the Potency entry was “inactive”.

Take `C=CCN1CCc2c(cc(O)c(O)c2Br)[C@@H](c2ccccc2)C1`: the Potency entry was “inactive”.

As to `NCCNS(=O)(=O)c1cccc2c(Cl)cccc12`, the Potency result is “inactive”.

Turning to `NOCC(=O)O`, the Potency entry is “inactive”.

Turning to `O=C1Nc2ccc(I)cc2/C1=C/c1cc(Br)c(O)c(Br)c1`, the Potency result is “inactive”.

Turning to `NC(Cc1cccc(-c2ccccc2CP(=O)(O)O)c1)C(=O)O` (stereo not given), the Potency result is “inactive”.

As for `CC(=O)[C@H]1CCC2C3CC=C4C[C@@H](OS(=O)(=O)O)CC[C@]4(C)C3CC[C@@]21C` (stereo not given in full), the Potency entry is “inactive”.

Regarding `Cc1ccccc1/C=C/C1=NCCN1`, the Potency entry is “inactive”.

Regarding `Cc1nc2n(c(=O)c1CCN1CCC(c3noc4cc(F)ccc34)CC1)CCCC2O` (stereo not given), the Potency entry was “inactive”.

In the case of `C[C@](Cc1ccc(O)c(O)c1)(NN)C(=O)O`, the Potency entry was “inactive”.

Consider `N[C@@H](Cc1ccc(O)c(I)c1)C(=O)O`, for which the Potency entry is “inactive”.

In the case of `NC(C(=O)N[C@@H]1C(=O)N2C(C(=O)O)=C(Cl)CS[C@H]12)c1ccccc1` (stereo not given in full), the Potency result is “inactive”.

The values above are taken from PubChem BioAssay (NCATS).
